Test results taken from PubChem BioAssay (NCATS).
Records with an inconclusive call do not appear. Activity calls are given as the source filed them. Calls come from the whole dose curve; as a rule, active = well fitted curve in the direction sought with a large enough effect; inconclusive = small, poorly fitted or top-dose-only effect, or another doubt; inactive = no such curve, though single readings can be large; an effect the other way counts as inactive or inconclusive.

Key:
[1] = biological target: Glutathione peroxidase 1 (Homo sapiens) (UniProt P07203); assay: Primary qHTS Assay for Inhibitors of Recombinant Selenoprotein Glutathione Peroxidase 1 (GPX1) (AID 1845191); note: nearly all actives have a fitted effect of over 65% in size; note: potency is the fitted concentration of half-maximal effect
Glutathione peroxidase 1 (Homo sapiens), sequence (P07203 whole entry, looked up): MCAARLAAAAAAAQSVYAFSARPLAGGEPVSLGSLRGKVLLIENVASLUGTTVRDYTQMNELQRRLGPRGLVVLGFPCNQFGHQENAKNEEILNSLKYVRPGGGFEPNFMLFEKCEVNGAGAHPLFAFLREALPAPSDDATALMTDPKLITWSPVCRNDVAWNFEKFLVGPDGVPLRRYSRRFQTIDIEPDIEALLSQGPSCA
In short: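 NADPH consumption tracked by fluorescence at 340/450 nm between t=0 and t=15 min, room temperature. Final mix: 10 nM GPX1, 100 nM glutathione reductase, 1 mM GSH, 0.5 mM NADPH, 0.5 mM cumene hydroperoxide, 0.01% BSA; 30 min compound–enzyme preincubation.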

[2] = biological target: Phospholipid hydroperoxide glutathione peroxidase GPX4 (Homo sapiens) (UniProt P36969); assay: Primary qHTS Assay for Inhibitors of Recombinant Selenoprotein Glutathione Peroxidase 4 (GPX4) (AID 1845192); note: nearly all actives have a fitted effect of over 65% in size; note: potency is the fitted concentration of half-maximal effect
Phospholipid hydroperoxide glutathione peroxidase GPX4 (Homo sapiens), sequence (P36969 whole entry, looked up): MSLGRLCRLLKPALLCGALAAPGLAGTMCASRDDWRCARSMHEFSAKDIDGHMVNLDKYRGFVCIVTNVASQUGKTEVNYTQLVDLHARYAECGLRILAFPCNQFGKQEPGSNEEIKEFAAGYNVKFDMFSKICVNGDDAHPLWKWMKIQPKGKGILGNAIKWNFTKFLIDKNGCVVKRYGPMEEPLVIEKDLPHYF
In short: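 NADPH consumption followed by fluorescence at 340/450 nm, t=0 and after 15 min at room temperature. Reaction started with cumene hydroperoxide (0.5 mM final) after 30 min compound–GPX4 preincubation; final 200 nM GPX4, 100 nM GR, 1 mM GSH, 0.5 mM NADPH.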

[3] = biological target: Luciferin 4-monooxygenase (Photinus pyralis) (UniProt P08659); assay: Primary firefly luciferase (FLuc) qHTS assay for identification of artifact compounds. (AID 1845220); note: nearly all actives have a fitted effect of over 60% in size; note: potency is the fitted concentration of half-maximal effect
In short: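 FLuc 10 nM; luciferin 10 uM; ATP 10 uM; Tris-acetate pH 7.6, Mg-acetate 10 mM; 15 min RT preincubation; 5 min reaction; luminescence.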

[4] = Primary fluorescence-based thiol-reactive (MSTI) qHTS assay for identification of artifact compounds. (AID 1845221); note: nearly all actives have a fitted effect of over 65% in size; note: potency is the fitted concentration of half-maximal effect
In short: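 qHTS titration of compound; 4 uM MSTI, PBS pH 7.4, 2% DMSO; 1 h RT, dark; fluorescence 525/598 nm; normalized to Acetyl-MSTI and MSTI; 4-parameter Hill fit.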

[5] = test system: Nanoluciferase (engineered Oplophorus gracilirostris luciferase); assay: Primary Nanoluciferase (NLuc) qHTS assay for identification of artifact compounds. (AID 1845222);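 note: NLuc secreted into diluted conditioned medium of S16 cells; series mostly up to about 54 µM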
In short: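 NLuc from S16 cell medium (1:55) plus test compounds, 15 min, room temperature. Luminescence after Nano-Glo (1:100) addition, 5 min.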

[6] = Primary redox qHTS assay for identification of artifact compounds. (AID 1845223); note: potency is the fitted concentration of half-maximal effect
In short: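 Redox-cycling detection via DTT (250 uM final) oxidation coupled to Amplex Red (25 uM)/HRP (250 mU/mL) in HBSS. 15 min preincubation plus 30 min after DTT, room temperature. Ex/Em 525/598 nm; 4-parameter Hill fit against DMSO and 10 uM DA3003.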

Measured: Potency

OC1(CN2CCC(COc3noc4cccc(O[C@@H]5CCOC5)c34)CC2)CCOCC1
inactive: all assays above

CN(C)CC#CCCC(=O)C(O)(c1ccccc1)C1CCC1 (centres undefined)
inactive: all assays above

O=C(c1cc(Cc2n[nH]c(=O)c3ccccc23)ccc1F)N1CCCNCC1
inactive: all assays above

O=C(Nc1nc2cc(C(F)(F)F)cc(NC3CC3)n2n1)c1cccnc1
inactive: all assays above

COc1ccc(-c2ccc3c(N4CCOCC4C)nc(N4CCOCC4C)nc3n2)cc1CO (centres undefined)
active: [1] 18 µM | [2] 10.1 µM
inactive: all other assays above

C=C1CC[C@@H]2[C@](C)(CO)[C@H](O)CC[C@@]2(C)[C@@H]1CC(O)C1=CCOC1=O (some centres undefined)
inactive: all assays above

Cc1csc2c(N[C@@H](C)CN3CCN(S(=O)(=O)c4ccc(Cl)c(Cl)c4)CC3)ncnc12
inactive: all assays above

Cc1ccc(C)c(NS(=O)(=O)c2cc(C(=O)Nc3ccccc3-c3ccccc3)ccc2C)c1
inactive: all assays above

CCOc1cccc(NC(=O)c2ccc(N3CCCC3)c(C(F)(F)F)c2)c1
inactive: all assays above

CC(C)C[C@@H](N)C(=O)N[C@H]1C(=O)N[C@@H](CC(N)=O)C(=O)N[C@H]2C(=O)N[C@H]3C(=O)N[C@H](C(=O)N[C@H](C(=O)O)c4cc(O)cc(O)c4-c4cc3ccc4O)[C@H](O)c3ccc(c(Cl)c3)Oc3cc2cc(c3O[C@@H]2O[C@H](CO)[C@@H](O)[C@H](O)[C@H]2O[C@H]2C[C@](C)(N)[C@H](O)[C@H](C)O2)Oc2ccc(cc2Cl)[C@H]1O
inactive: all assays above

CCOc1ccc(S(=O)(=O)N2CCCCCC2)c2ccccc12
inactive: all assays above

CCCn1ncc(CN2CCCC(C(=O)c3cccc(OC(C)C)c3)C2)c1C (centres undefined)
inactive: all assays above

O=C(c1c(F)ccc(NS(=O)(=O)N2CC[C@@H](F)C2)c1F)c1c[nH]c2ncc(-c3cnc(C4CC4)nc3)cc12
inactive: all assays above

CCC(C)CNCC(=O)N1CCc2sccc2C1COc1cccc(C)c1 (centres undefined)
inactive: all assays above

Cc1ccc(-c2c(C(=O)CCl)n(CCCO)c3ncnc(N)c23)cc1
active: [6] 15 µM
inactive: all other assays above

CCC(C)/C=C(C)/C=C/C1=CC2=CC(=O)C3(C)OC(C)(O)C(C(=O)OC)C3C2=CO1 (centres undefined)
inactive: all assays above

COc1ccc(S(=O)(=O)N2CCC[C@H]2C(=O)Nc2cc(C)cc(C)c2)cc1
inactive: all assays above

CC(C)S(=O)(=O)Nc1ccc(F)c(C(=O)c2c[nH]c3ncc(-c4cccnc4)cc23)c1F
inactive: all assays above

O=C(NC[C@H](O)CN1CCc2ccccc2C1)c1ccnc(NC2CCC2)c1
inactive: all assays above

CNCCCC1(c2ccccc2)OC(C)(C)c2ccccc21 (centres undefined)
inactive: all assays above

CC(=O)O[C@H]1CC[C@]2(C)[C@H]3CC[C@]4(C)Oc5oc(C)cc(=O)c5C[C@H]4[C@]3(C)CC[C@H]2C1(C)C
inactive: all assays above

C=C[C@](C)(O)CC[C@H]1C(C)=CC(=O)[C@H]2C(C)(C)CCC[C@]12C
inactive: all assays above

C=C1C(=O)OC2/C=C(\CO)CC/C=C(\C=O)C(O)C(OC(=O)C(C)CC)C12 (centres undefined)
active: [4] 14.7 µM
inactive: all other assays above

CCN(Cc1cc(Nc2nc(C)cn3c(-c4cn[nH]c4)cnc23)sn1)C(C)(C)CO
inactive: all assays above

Cc1ccc(C(=O)Nc2ccc(CN3CCN(C)CC3)c(C(F)(F)F)c2)cc1C#Cc1cnc2[nH]ncc2c1
active: [3] 23.9 µM
inactive: all other assays above

CC(=O)[C@H]1CC[C@H]2[C@@H]3CC=C4C[C@@H](OS(=O)(=O)O)CC[C@]4(C)[C@H]3CC[C@]12C
inactive: all assays above

CC(C)S(=O)(=O)NC[C@H](C)c1ccc(-c2ccc(CCNS(C)(=O)=O)cc2)cc1
inactive: all assays above

COc1c2c(nc3occc13)C(CC=C(C)C)(OC)C(O)CC2 (centres undefined)
inactive: all assays above

O=C(O)c1ccc(S(=O)(=O)N(Cc2ccc(OC(F)(F)F)cc2)c2ncc(C(F)(F)F)cc2Cl)cc1
inactive: all assays above

COc1cc(O)cc(/C=C/c2cccc(O)c2)c1
active: [3] 10.7 µM | [4] 18.9 µM
inactive: all other assays above

C/C=C(\C)C(=O)O[C@H]1C[C@](C)(O)[C@H]2CC=C(C)[C@H]2[C@@H]2OC(=O)[C@H](C)[C@H]21
inactive: all assays above

C=CCc1ccc(OC(C)Cc2ccc(OC)c(OC)c2)c(OC)c1 (centres undefined)
inactive: all assays above

N#Cc1cccc(C(=O)Nc2cc(-c3ccccc3)nn2-c2ccccc2)c1
inactive: all assays above

O=c1[nH]c2ccc(C#CCN3CCC(Cc4ccccc4)CC3)cc2[nH]1
inactive: all assays above

CCCc1cc(C)n(C)c(=O)c1CN(C)C(=O)c1cc(-c2ccc(N3CCN(C(C)C)CC3)nc2)cc2c1cnn2C(C)C
inactive: all assays above

O=C(NCCN1CCOCC1)c1cc2c(Oc3ccc(NC(=O)C4(C(=O)Nc5ccc(F)cc5)CC4)cc3)ccnc2[nH]1
inactive: all assays above

c1cc(-c2cnn3cc(-c4ccc(N5CCNCC5)cc4)cnc23)c2cccnc2c1
inactive: all assays above

CCOC(=O)N1CCC(N2CCC[C@@H](NC(=O)c3ccccc3C)C2)CC1
inactive: all assays above

CN(C)C(=O)NC1(c2ccccc2)CCN(CCC[C@]2(c3ccc(Cl)c(Cl)c3)CCCN(C(=O)c3ccccc3)C2)CC1
inactive: all assays above

C/C1=C\[C@@H](C)C[C@@H](C)[C@@H](Cc2cnco2)OC(=O)/C(C)=C/[C@@H](C)C[C@@H](C)[C@@H](Cc2cnco2)OC1=O
inactive: all assays above

O=C(CCl)Nc1cccc(NC2=NS(=O)(=O)c3ccccc32)c1
inactive: all assays above

CCN1C(C)(C)CC(Oc2ccc(C(=O)Nc3ccc(NC(=O)Nc4cc(C(C)(C)C)on4)cc3)nc2)CC1(C)C
inactive: all assays above

O=C(NCCCCCCCCNC(=O)C(Cl)Cl)C(Cl)Cl
inactive: all assays above

C=C1C(=O)O[C@H]2C3=C(C)CCC[C@]3(C)C(=O)C[C@@H]12
inactive: all assays above

C/C=C(/C=C(C)/C=C/C=C/C=C(\C)C(=O)C12OC1C(O)(CCO)NC2=O)C(=O)OC (centres undefined)
inactive: all assays above

COc1ccc(C2=NC(c3ccc(Cl)cc3)C(c3ccc(Cl)cc3)N2C(=O)N2CCNC(=O)C2)c(OC(C)C)c1 (centres undefined)
inactive: all assays above

C=C1CC[C@@H]2[C@](C)(CO)[C@H](O)CC[C@@]2(C)[C@@H]1C/C=C1/C(=O)OCC1OC(=O)/C(=C/CO)C(O)C[C@@H]1C(=C)CC[C@@H]2[C@](C)(CO)[C@H](O)CC[C@]21C (some centres undefined)
inactive: all assays above

Cc1sc2c(c1C)C(c1ccc(Cl)cc1)=N[C@@H](CC(=O)Nc1ccc(OCCOCCOCCOCCNc3cccc4c3C(=O)N(C3CCC(=O)NC3=O)C4=O)cc1)c1nnc(C)n1-2 (some centres undefined)
inactive: all assays above

O=S(=O)(c1ccc(Cl)cc1)N1CCN(c2ccnc3cc(Cl)ccc23)CC1
inactive: all assays above
